# Experimental data published in the supplement of paper PMC7411054.
# Columns and labels:
# Conditions in all cases: treatment time: 24 h
# [1] = system: A549-ACTB-RAB5A; experiment: lowest phenotypically active concentration; higher = less potent
# In short: (§1)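 The reporter lines, fifteen in total and built by gene editing in A549, HepG2 and WPMY1 cells, used BFP for segmentation alongside GFP and RFP/FusionRed markers. Each was treated at 0.3, 1, 3 or 9 µM for 24 h in four wells and then imaged live, with live-cell features normalised to solvent control wells. Deviation meant ≥3 of 4 wells beyond the 95th percentile of control Euclidean distances; reproducibility meant a median replicate Pearson correlation above the 95th percentile of non-replicates. Only conditions meeting both were scored as phenotypically active.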
# [2] = system: A549-CANX-COX4; experiment: as above
# In short: as §1
# [3] = system: A549-GM130-SQSTM1; experiment: as above
# In short: as §1
# [4] = system: A549-TP53BP1-CLTA; experiment: as above
# In short: as §1
# [5] = system: HepG2-ACTB-RAB5A; experiment: as above
# In short: as §1
# [6] = system: A549-ACTB-RAB5A; experiment: phenotypically active (imaging signature differs from DMSO and reproducible) at any of 0.3-9 uM (binary (1 = active, 0 = inactive)); higher = active
# In short: as §1
# [7] = system: A549-CANX-COX4; experiment: as above
# In short: as §1
# [8] = system: A549-GM130-SQSTM1; experiment: as above
# In short: as §1
# [9] = system: A549-TP53BP1-CLTA; experiment: as above
# In short: as §1
# [10] = system: A549-TUBA1B-RELA; experiment: as above
# In short: as §1
# [11] = system: HepG2-ACTB-RAB5A; experiment: as above
# In short: as §1
# [12] = system: HepG2-CANX-COX4; experiment: as above
# In short: as §1
# [13] = system: HepG2-GM130-SQSTM1; experiment: as above
# In short: as §1
# [14] = system: HepG2-TP53BP1-CLTA; experiment: as above
# In short: as §1
# [15] = system: HepG2-TUBA1B-RELA; experiment: as above
# In short: as §1
# [16] = system: WPMY1-ACTB-RAB5A; experiment: as above
# In short: as §1
# [17] = system: WPMY1-CANX-COX4; experiment: as above
# In short: as §1
# [18] = system: WPMY1-GM130-SQSTM1; experiment: as above
# In short: as §1
# [19] = system: WPMY1-TP53BP1-CLTA; experiment: as above
# In short: as §1
# [20] = system: WPMY1-TUBA1B-RELA; experiment: as above
# In short: as §1
structure (smiles),measurement,setting,value
C=C1[C@@H](C)[C@H]2[C@H](Cc3ccccc3)NC(=O)[C@]23OC(=O)C=C[C@H](O)CCC[C@@H](C)CC=C[C@H]3[C@@H]1O [Cytochalasin B],lowest phenotypically active concentration,[1],≤ 0.3 µM
same,lowest phenotypically active concentration,[2],1 µM
same,lowest phenotypically active concentration,[3],1 µM
same,lowest phenotypically active concentration,[4],3 µM
same,lowest phenotypically active concentration,[5],1 µM
same,phenotypically active,[6],1 (active)
same,phenotypically active,[7],1 (active)
same,phenotypically active,[8],1 (active)
same,phenotypically active,[9],1 (active)
same,phenotypically active,[10],1 (active)
same,phenotypically active,[11],1 (active)
same,phenotypically active,[12],1 (active)
same,phenotypically active,[13],1 (active)
same,phenotypically active,[14],1 (active)
same,phenotypically active,[15],1 (active)
same,phenotypically active,[16],1 (active)
same,phenotypically active,[17],1 (active)
same,phenotypically active,[18],1 (active)
same,phenotypically active,[19],1 (active)
same,phenotypically active,[20],1 (active)
CCC1(CC)C(=O)NC(=O)N(C)C1=O [metharbital],phenotypically active,[6],0 (inactive)
same,phenotypically active,[7],0 (inactive)
same,phenotypically active,[8],0 (inactive)
same,phenotypically active,[9],0 (inactive)
same,phenotypically active,[10],0 (inactive)
same,phenotypically active,[11],0 (inactive)
same,phenotypically active,[12],0 (inactive)
same,phenotypically active,[13],0 (inactive)
same,phenotypically active,[14],0 (inactive)
same,phenotypically active,[15],0 (inactive)
same,phenotypically active,[16],0 (inactive)
same,phenotypically active,[17],0 (inactive)
same,phenotypically active,[18],0 (inactive)
same,phenotypically active,[19],0 (inactive)
same,phenotypically active,[20],0 (inactive)
C[C@H]1O[C@@H](O[C@H]2[C@@H](O)C[C@H](O[C@H]3[C@@H](O)C[C@H](O[C@H]4CC[C@@]5(C)[C@H](CC[C@@H]6[C@@H]5CC[C@]5(C)[C@@H](C7=CC(=O)OC7)[C@@H](O)C[C@]65O)C4)O[C@@H]3C)O[C@@H]2C)C[C@H](O)[C@@H]1O [Gitoxin],lowest phenotypically active concentration,[1],≤ 0.3 µM
same,lowest phenotypically active concentration,[2],≤ 0.3 µM
same,lowest phenotypically active concentration,[3],≤ 0.3 µM
same,lowest phenotypically active concentration,[4],≤ 0.3 µM
same,lowest phenotypically active concentration,[5],≤ 0.3 µM
same,phenotypically active,[6],1 (active)
same,phenotypically active,[7],1 (active)
same,phenotypically active,[8],1 (active)
same,phenotypically active,[9],1 (active)
same,phenotypically active,[10],1 (active)
same,phenotypically active,[11],1 (active)
same,phenotypically active,[12],1 (active)
same,phenotypically active,[13],1 (active)
same,phenotypically active,[14],1 (active)
same,phenotypically active,[15],1 (active)
same,phenotypically active,[16],1 (active)
same,phenotypically active,[17],1 (active)
same,phenotypically active,[18],1 (active)
same,phenotypically active,[19],1 (active)
same,phenotypically active,[20],1 (active)
COC[C@H]1OC(=O)c2coc3c2[C@@]1(C)C1=C(C3=O)[C@@H]2CCC(=O)[C@@]2(C)C[C@H]1OC(C)=O [wortmannin],lowest phenotypically active concentration,[1],1 µM
same,lowest phenotypically active concentration,[2],9 µM
same,lowest phenotypically active concentration,[3],3 µM
same,lowest phenotypically active concentration,[4],9 µM
same,phenotypically active,[6],1 (active)
same,phenotypically active,[7],1 (active)
same,phenotypically active,[8],1 (active)
same,phenotypically active,[9],1 (active)
same,phenotypically active,[10],1 (active)
same,phenotypically active,[11],0 (inactive)
same,phenotypically active,[12],0 (inactive)
same,phenotypically active,[13],0 (inactive)
same,phenotypically active,[14],0 (inactive)
same,phenotypically active,[15],0 (inactive)
same,phenotypically active,[16],0 (inactive)
same,phenotypically active,[17],0 (inactive)
same,phenotypically active,[18],0 (inactive)
same,phenotypically active,[19],0 (inactive)
same,phenotypically active,[20],0 (inactive)
COc1c2c(cc3c1OCO3)CC[N+](C)=C2 [Cotarnine chloride],phenotypically active,[6],0 (inactive)
same,phenotypically active,[7],0 (inactive)
same,phenotypically active,[8],0 (inactive)
same,phenotypically active,[9],0 (inactive)
same,phenotypically active,[10],0 (inactive)
same,phenotypically active,[11],0 (inactive)
same,phenotypically active,[12],0 (inactive)
same,phenotypically active,[13],0 (inactive)
same,phenotypically active,[14],0 (inactive)
same,phenotypically active,[15],0 (inactive)
same,phenotypically active,[16],0 (inactive)
same,phenotypically active,[17],0 (inactive)
same,phenotypically active,[18],0 (inactive)
same,phenotypically active,[19],0 (inactive)
same,phenotypically active,[20],0 (inactive)
